The full list was thinned out, with hits kept by preference.
IL1B secr inh – inflammasome signaling inhibition, IL-1 beta readout | THP-1 LPS/ATP IL-1B secretion, AlphaLISA, 16 h; active compounds read low | activity change, % at 57.5 µM | 4.7% of 360,000 active; in the data active means activity change below about -50%; inconclusive means mostly about -30% to -49%
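Secreted IL-1B measured by AlphaLISA bead assay after 16 h compound exposure of THP-1 cells; compounds (final up to 57.5 uM) added 1 h before LPS (250 ng/mL) and ATP (1.25 mM) stimulation; lower signal means less secretion.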
ALOX12 inh – blocks human arachidonate 12S-lipoxygenase; P18054; purified 12hLO, xylenol orange hydroperoxide absorbance; Potency, µM (doses to about 108 µM), inactives show top-dose activity change, negative = inhibition, hits mostly inhibitors; 1.1% of 580,000 active; AID 1671190; further: potency means the concentration at half of the fitted maximal effect
Target sequence (P18054 whole entry, looked up): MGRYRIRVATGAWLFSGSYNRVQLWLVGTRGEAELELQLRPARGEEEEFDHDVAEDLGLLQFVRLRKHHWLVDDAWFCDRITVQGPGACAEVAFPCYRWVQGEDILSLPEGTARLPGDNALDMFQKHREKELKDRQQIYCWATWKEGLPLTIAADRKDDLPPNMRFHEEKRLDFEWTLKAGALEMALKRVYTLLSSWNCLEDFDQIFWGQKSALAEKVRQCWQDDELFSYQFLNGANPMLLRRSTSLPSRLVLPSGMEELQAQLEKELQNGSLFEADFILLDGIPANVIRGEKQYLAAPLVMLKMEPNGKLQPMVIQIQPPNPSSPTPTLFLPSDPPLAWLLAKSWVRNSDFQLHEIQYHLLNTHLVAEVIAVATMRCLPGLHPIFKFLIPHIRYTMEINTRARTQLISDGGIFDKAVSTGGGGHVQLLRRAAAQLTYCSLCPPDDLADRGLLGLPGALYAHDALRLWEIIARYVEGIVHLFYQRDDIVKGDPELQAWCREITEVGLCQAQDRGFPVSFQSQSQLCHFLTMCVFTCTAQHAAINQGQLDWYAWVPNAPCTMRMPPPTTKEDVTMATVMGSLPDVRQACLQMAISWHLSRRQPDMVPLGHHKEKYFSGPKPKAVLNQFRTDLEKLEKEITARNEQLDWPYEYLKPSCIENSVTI
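Purified human 12hLO (150 nM final) in 25 mM Hepes, 0.01% Triton X-100, pH 7.0 was preincubated 15 min at room temperature with compound. Then 40 uM arachidonic acid was added, 30 min. Hydroperoxide was read by Fe-XO absorbance ratio 573/405 nm.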
HT1080 IDH1KD tx – kills HT-1080 cells with IDH1 knockdown. HT-1080 IDH1 knockdown viability, ATP luminescence, 48 h. Potency, µM (top dose mostly 46.1 µM), for inactives: top-dose activity, negative = toxicity, hits mostly cytotoxic. 2% of 360,000 active;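 further: potency means the concentration at half of the fitted maximal effect; 0% = DMSO wells and -100% = cell-free medium wells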
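% activity derives from luminescence (CellTiter-Glo), normalised to DMSO and no-cell wells. HT-1080-IDH1KD cells, 750/well, had 48 h compound exposure at 37 °C.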
DT40 TDP1 no CPT – qHTS for Inhibitors of human tyrosyl-DNA phosphodiesterase 1 (TDP1): qHTS in cells in absence of CPT; DT40 Tdp1-/- hTDP1 cells, no CPT, ATP luminescence, 48 h; Potency, µM (titrated, usually from 46.2 µM), inactives show at the highest dose activity change, negative = growth inhibition, hits mostly inhibitors; 15% of 420,000 active; AID 686978, 2013; further: potency means the concentration at half of the fitted maximal effect; nearly all actives have a fitted effect of over 55% in size
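No-CPT arm: Tdp1-/-;hTDP1 DT40 cells (400/well) plus compounds, incubated ≥48 hr at 37 °C. Readout CellTiter-Glo luminescence.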
HT1080NT lethal – kills 2HG-producing HT-1080-NT fibrosarcoma cells; HT-1080-NT fibrosarcoma viability, CellTiter-Glo ATP luminescence, 48 h; Potency, µM (doses to about 46.1 µM), inactives show at the highest dose activity, negative = less viability, hits mostly cytotoxic; 1.6% of 360,000 active;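 further: NT is the 2HG producing partner of a matched IDH1 knockdown line; potency means the concentration at half of the fitted maximal effect; 0% = DMSO-treated cells and -100% = media-only wells without cells; nearly all actives have a fitted effect of over 55% in size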
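HT-1080-NT; 750 cells/well; 5% FBS RPMI; 48 h compound, 37 degrees C; CellTiter-Glo luminescence; curve fitting and curve-class assignment.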
DT40 TDP1 CPT – DT40-hTDP1 cell growth loss with CPT. chicken DT40 Tdp1-/-;hTDP1 cells + 20 nM CPT, ATP luminescence, 48 h. Potency, µM (series often up to 46.2 µM), for the others: at the highest dose activity change, negative = growth inhibition, usual class: inhibitors. 12% of 420,000 active. AID 686979; further: potency means the concentration at half of the fitted maximal effect; nearly all actives have a fitted effect of over 55% in size
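Cell growth measured by CellTiter-Glo luminescence after a minimum 48 h, 37 C compound exposure with 20 nM CPT in Tdp1-knockout DT40 cells stably expressing hTDP1, seeded 400/well; qHTS titration format.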
* marks the source's active call; other numbers are inactive results; i = inactive; ? = inconclusive; . = no result shown; [ ] = another dose, or the depositor's remark. Unless noted, the call rests on the fitted dose curve; in most records, active means well fitted curve in the direction sought with a large enough effect; inconclusive means small, poorly fitted or top-dose-only effect, or another doubt; inactive means no such curve, though single readings can be large; an effect the other way counts as inactive or inconclusive. Unless noted, on the % scale 0 is the no-effect control and ±100 the full control effect.

SMILES | IL1B secr inh | ALOX12 inh | HT1080 IDH1KD tx | DT40 TDP1 no CPT | HT1080NT lethal | DT40 TDP1 CPT
CC1=C(C(=O)N2CCCCCC2)CC(CC(=O)NC2CCCCC2)C(=O)N1Cc1ccc(C(C)(C)C)cc1 (stereo not given) | -73* | -4% | -16% | 21µM* | -6% | 15µM*
COc1ccc(NC(=O)C2(C)Cc3c(-c4ccc(N(C)C)cc4)ccnc3O2)cc1 (stereo not given) | -3 | 12% | ? | ? | ? | 29µM*
COc1cc2cc(C(=O)N/N=C/c3ccc(F)cc3)[nH]c2cc1OC | -11 | -6% | 1% | -18% | 0% | -27%
COc1cc(CNc2nc(C)c(-c3ccn(CC4CCCN(C)C4)n3)s2)ccc1F (stereo not given) | . | ? | . | 23µM* | . | -15%[9.04 µM]
COC(=O)CCNC(=O)c1ccc2c(c1)NC(=O)CS2 | . | 6% | . | . | . | .
CCOC(=O)C(=O)N(C)c1c(CC)nc2c(OCc3ccccc3OC)cccn12 | 25 | ? | 6% | ? | 24% | -14%
Cc1ccc(C)c(CSc2c(C(C)C)cnc3c2c(=O)n(C)c(=O)n3C)c1 | . | -19% | . | ? | . | 18µM*
O=C(CCNc1ccc(Cc2ccncc2)cc1)c1ccc([N+](=O)[O-])cc1 | -17 | -6% | ? | ? | ? | 23µM*
Cc1cc(N2CCN(Cc3cn(C)nc3-c3ccccc3F)CC2)cc(C)n1 | ? | 2% | ? | 5.8µM* | ? | 5.8µM*
CCN(C[C@H]1N[C@@](CC)(C(=O)OC)[C@H]2C(=O)N(Cc3ccccc3)C(=O)[C@@H]12)S(=O)(=O)c1ccc(F)cc1 | -16 | -2% | 4% | 21µM* | 2% | ?
CCOc1ccc(C2NC(=O)C(C#N)=C(S)N2c2ccc(C)cc2)cc1OC (stereo not given) | -59* | ? | -14% | ? | -7% | ?
O=C1Nc2ccccc2CC12CCN(Cc1cccc3ccccc13)C2 (stereo not given) | . | 100µM* | . | . | . | .
CCOc1ccc(NC(=O)C2(c3cccs3)CCOCC2)cc1 | . | 0% | . | ? | . | -27%
CCn1cc(S(=O)(=O)N2CC[C@@H]3COCCN(C)[C@@H]3C2)cn1 | . | 17% | . | . | . | .
CSc1nc(C)cc(C(=O)O)n1 | . | -48% | . | . | . | .
CCN1C(=O)CCN(C(=O)CCc2ccccc2)CC12CCOCC2 | . | 23% | . | . | . | .
CCCN(C(=O)Cn1cnc2sc(C)c(S(=O)(=O)N3CCN(c4ncccn4)CC3)c2c1=O)c1cccc(C)c1 | . | ? | . | 15µM* | . | -26%
CCNc1nc(N2CCCN(C)CC2)nc2cc(OC)c(OC)cc12 | . | . | -23% | 11µM* | -25% | 11µM*
Cc1cccn2cc(COc3ccc(-c4ccccc4)cc3)nc12 | -18 | -18% | 18µM* | 12µM* | ? | -20%
OC(CN1CCN(c2ccccn2)CC1)Cn1c2ccccc2c2ccccc21 (stereo not given) | -5 | ? | ? | 8.2µM* | -30% | 15µM*
CCNC(=O)C1CCCN(Cc2cc(-c3ccccc3)on2)CC1 (stereo not given) | 47 | ? | 20% | ? | 0% | -12%
CCOC(=O)c1ccc(N2C(=O)c3n[nH]c(-c4cccs4)c3C2c2cccc(OC)c2)cc1 (stereo not given) | . | -9% | . | 10µM* | . | 26µM*
CCN1CCN(c2ccc(S(=O)(=O)N3CCCCC3)cc2NC(=O)c2cccc(C)c2)CC1 | ? | 4% | 4% | ? | 1% | ?
CN(c1ccccc1C(=O)Nc1ccccc1-c1ccccc1)S(C)(=O)=O | 0 | 0% | 8% | -3% | 8% | 2%
Cc1ccn2c(Nc3ccccc3C)c(-c3ccncc3)nc2c1 | -89* | -26% | 7% | 15µM* | -1% | 16µM*
SMILES | IL1B secr inh | ALOX12 inh | HT1080 IDH1KD tx | DT40 TDP1 no CPT | HT1080NT lethal | DT40 TDP1 CPT
COCCOc1ccc(-c2nc(C)ccc2OC)cc1 | . | 38% | . | . | . | .
O=C(NNc1c2ccccc2nc2ccccc12)c1ccccc1O | -12 | -15% | ? | 21µM* | ? | ?
CCn1c(C)nc([N+](=O)[O-])c1C(=O)O | 27 | ? | ? | 8% | 12% | 3%
Cc1ccc(NC(=O)C2CCN(c3ncnc4sc(C)c(C)c34)CC2)cc1S(=O)(=O)N(C)C | -10 | -17% | -19% | 9.2µM* | -6% | 13µM*
CCn1c(SCC(=O)c2cc3ccccc3o2)nnc1C1CC1 | . | -14% | . | . | . | .
CCOC(=O)N1CCN(c2c(NCc3ccc(Cl)cc3)c(=O)c2=O)CC1 | 0 | 29%[57.4 µM] | 5.8µM* | 5.8µM* | ? | 4.1µM*
Oc1ccc(Br)cc1CNc1cnc2ccccc2c1 | -2 | -95% | -17% | ? | -13% | ?
COc1ccc(CN(C)C(=O)C2CC(=O)N(c3ccc4c(c3)OCCO4)C2)c(OC)c1 (stereo not given) | -11 | 7% | -2% | 16µM* | -2% | 21µM*
CC(C)C(=O)NCC(c1ccc2c(c1)OCO2)N1CCOCC1 (stereo not given) | 19 | 2% | 13% | 3% | 0% | 15%
COC(=O)C(CC(C)C)NC(=O)Nc1ccc(C)cc1C (stereo not given) | . | -10% | . | . | . | .
CC(C)(C)OC(=O)[C@H](Cc1ccccc1)NC(=O)c1nc[nH]c1C(=O)NCc1ccccc1 | -29 | -1% | 4% | -30% | 3% | ?
COCCn1c(C)cc(C(=O)COC(=O)c2c(C)nn(Cc3ccccc3)c2C)c1C | -16 | 0% | -2% | ? | -15% | -23%
CC(=O)c1c(C)nn(CC(=O)NC2CCCN(Cc3ccc(CC(C)C)cc3)C2)c1C (stereo not given) | -28 | 6% | -23% | ? | -16% | 21µM*
CN(CCCC1CCCC1)C(=O)c1cc(COc2ccc(F)cc2F)on1 | -51* | i | 2% | ? | 6% | ?
CN(C)C(=O)c1ccc2nccn2c1 | . | 5%[12.5 µM] | . | . | . | .
Cc1oc2c(c1C(=O)Nc1cccc3ccccc13)CCCC2 | 3 | 82% | 10% | 13µM* | 2% | 10µM*
Cc1ccc(NC(=O)c2cc(-c3cccnc3)nc3ccccc23)c(O)c1 | . | -53% | . | . | . | .

Screening data from PubChem BioAssay.
